Measurements from the supplement of paper PMC6555819.

How the values were obtained:
Test in all cases: PBM binding z-score (relative to random genomic background probes); higher = stronger binding; sequences stand for … in GC…GCGATTGACAGCGTAGAATGAAGG
[1] = system: RARb homodimer (NR concentration 270 nM)
Outline: (§1)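 On custom Agilent 4×180K arrays, double-stranded probes with 34-nt variable regions carried direct-repeat seeds, single-nucleotide variants, half-site ablations or random human genomic background. Ligand-free nuclear receptor dimers were applied for 1 h, and binding was read with antibodies against each partner (one per run). Binding z-scores come from regression-normalized fluorescence, with the random background probes as reference.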

[2] = system: RARg:RXRa (NR concentration 270 nM, RXRa partner concentration 90 nM)
Outline: as §1

[3] = system: RARg homodimer (NR concentration 270 nM)
Outline: as §1

[4] = system: RXRa DBDmut IVT, anti-RXR (DBD mutation: RXRa K156A/R161A, NR concentration 90 nM)
Outline: as §1

[5] = system: RXRa homodimer (NR concentration 180 nM)
Outline: as §1

[6] = system: THRa:RXRa (NR concentration 90 nM, RXRa partner concentration 90 nM)
Outline: as §1

[7] = system: THRa homodimer (NR concentration 90 nM)
Outline: as §1

[8] = system: VDR homodimer (NR concentration 270 nM)
Outline: as §1

Row | Sequence | PBM binding z-score [1] | PBM binding z-score [2] | PBM binding z-score [3] | PBM binding z-score [4] | PBM binding z-score [5] | PBM binding z-score [6] | PBM binding z-score [7] | PBM binding z-score [8]
1 | TCGAGTAGGTTAGGCGGGGCATTCAGCCAACATA | 0.241 | 0.2 | -0.0839 | -0.0244 | 0.0673 | 0.994 | -0.341 | 0.0165
2 | TCTTGTAGATCAAAGGTTTAGAAAGCCGAAGCCT | -0.342 | -0.312 | -0.404 | 0.516 | 0.291 | -0.356 | -0.747 | 0.0902
3 | CCTTACGGGTCACGAGGTGATAGCACGACGAGCG | 3.52 | 5.58 | 5.46 | 1.66 | 6.44 | 3.48 | 0.888 | 1.15
4 | ACTATTAGTTGAGACGAGCGCAACCGATAGGTTG | -0.567 | -0.546 | 0.138 | -0.188 | -0.211 | -0.381 | -0.708 | -0.0904
5 | TAGCCTAGGTCATTGGGACAGTATAGTACGCATC | 2.92 | 3.97 | 4.51 | 1.52 | 3.13 | 2.95 | 1.14 | 1.44
6 | TGGAGTAGGTTACCAATGGGGCATTCAGCTTTCT | 1.16 | 1.4 | 0.805 | -0.418 | 0.605 | 0.403 | -0.198 | -0.00533
7 | TAGCCTAGGTTATTGGGCCAGTATAGTACGCATC | 0.536 | 0.395 | 0.586 | -0.294 | 0.452 | 0.29 | -0.377 | -0.529
8 | CGTCAAAGTTCAAGGTAACGCAACAGAAAGCAGC | 3.59 | 5.16 | 6.13 | 4.31 | 4.24 | 2.97 | 1 | 3.74
9 | AATACAGGGTCACTAGGCCAGAGCAGGTACGAAT | 3.36 | 5.15 | 5.08 | 2.67 | 5.66 | 3.31 | 1.07 | 2.39
10 | TCAGACAGGTAAAGGTAACTCAGGTACGCAGTCG | 0.829 | 0.751 | 0.576 | 1.53 | 1.08 | 1.67 | 0.705 | 0.388
11 | CAGCCTAGGTCAGGGCCAGTAGAGGAGGAACGTT | 2.31 | 2.91 | 3.9 | -0.543 | 1.35 | 1.88 | 0.411 | 0.169
12 | ATATCTAGGTAAAGTTCAGTGAAAGATCGATAGA | 2.45 | 2.04 | 2.43 | 1.6 | 1.53 | 1.33 | 0.34 | 1.78
13 | GCTGCTAGGTCAGGTTAGTCAGCTAACGGGTACG | 2.62 | 2.89 | 3.82 | 0.579 | 1.17 | 2.36 | 0.56 | 0.0703
14 | TCTGCTAGGTCAACGATGGTCTGCTAATCTGCTA | 2.72 | 3.69 | 4.4 | 0.993 | 2.25 | 2.6 | 0.712 | -0.658
15 | ATACCAAGGTGATCGTGAGGCCGTTGATACTAAC | 0.758 | 0.629 | 0.127 | 0.132 | 0.254 | 2.05 | 1.14 | 0.643
16 | TTACTAAGGTGAGCTGAGGTCGTTGATCCAACTC | 1.96 | 1.39 | 1.38 | 0.464 | 1.52 | 4.79 | 2.51 | 2.32
17 | GCTTGTAGACCAAGGTTAAGAAAGACTAAGCTAA | 0.241 | 0.214 | 0.239 | -0.149 | 0.485 | 0.969 | -0.368 | -0.0799
18 | TCATATATGTAAAGGTGAAAGTCGAACGATATGA | 1.45 | 1.45 | 1.16 | 0.622 | 2.19 | 1.19 | -0.594 | 0.112
19 | TAGCCTATGTCATTGGGCCAGTATAGTACGCATC | -0.0367 | 0.242 | 0.413 | -0.587 | 0.472 | -0.314 | -0.671 | -0.244
20 | GCGACTGGGGCAAAGCAGGCTACCATAAGGTTGG | 0.228 | 0.143 | 0.207 | -0.628 | 0.0152 | 1.59 | -0.688 | -0.862
21 | TAGCCTAGGTCATGGGCCAGGATACCACGCGAAC | 2.85 | 4.26 | 4.49 | -0.534 | 3.86 | 3.22 | 1.33 | 0.424
22 | TCGAGTAGGTTAGCGGCATTCAGAATGGCGTCGA | -0.725 | -0.482 | -0.458 | -0.267 | 0.000996 | -0.647 | -0.985 | -0.691
23 | TCTTGTAGATCAATAGATGTTAAGAAAGTGCGCT | -0.256 | 0.00708 | 0.206 | 0.767 | 0.395 | -0.118 | -0.769 | -0.147
24 | ATCGAAGGGTCGTGAGGTGAGTATACAGAAAGGC | 2.09 | 3.05 | 2.55 | 0.87 | 3.4 | 2.84 | 1.51 | 0.783
25 | ATCTCTAGGTAACCAAGTTCAGTTAATGCCGAAC | 1.74 | 1.09 | 1.12 | 1.33 | 0.444 | 1.97 | 1.43 | 3.19
26 | CGAGCTAGGTCAGAACAGGACAGTGAAGGATGAT | 2.11 | 2.12 | 3.53 | 0.0691 | 1.07 | 3.47 | -0.106 | -0.325

Row | Sequence | PBM binding z-score [1] | PBM binding z-score [2] | PBM binding z-score [3] | PBM binding z-score [4] | PBM binding z-score [5] | PBM binding z-score [6] | PBM binding z-score [7] | PBM binding z-score [8]
27 | GTACCAAGGTGATTAGGTCGTTGATGAGTAGGCG | 1.06 | 0.806 | 0.66 | 0.0245 | 0.805 | 1.49 | 1.03 | 0.631
28 | TTACCCAGGTGAAGGTCGTTGATCCCTCTGTAGA | 1.33 | 0.65 | 0.626 | -0.428 | 1.31 | 1.91 | 0.888 | 1.26
29 | ATCTCTAGGTAACATGTTCAGTGAAAGAGAGGAC | 0.187 | 0.668 | 0.705 | 0.0522 | 0.565 | 1.04 | 0.541 | -0.0529
30 | CCTAACAGGCCAGGGTCACTCAAGCATTTCGCTT | 2.8 | 3.17 | 2.48 | 0.743 | 3.37 | 3.01 | 1.15 | 1.44
31 | AATACAGGCTCATCGTAGGCCAGAGTACGCACAG | 0.104 | -0.0529 | 0.066 | -0.472 | -0.0365 | 0.0323 | -0.199 | 0.118
32 | TCTTGTAGATCAACAGGAGGTGAAGAAAGATCGA | 0.000947 | 0.381 | 0.0903 | 0.184 | 0.315 | 0.726 | -0.344 | -0.884
33 | GGAACGAGCGCATTCGAGTTGATAGCATGGCGAT | -0.974 | -0.544 | -0.227 | 0.0101 | -0.607 | -0.857 | -1.27 | -0.406
34 | GCGACTGGGGCAAAGCAGGGTACCATAAGGTTGG | 0.665 | 0.296 | 0.341 | -0.678 | 0.287 | 1.61 | -0.383 | -0.139
35 | TAGCCTAGGTCATGCGCGCCAGTATAGTGTCGGC | 3.06 | 4.02 | 4.19 | 0.635 | 3.16 | 3.17 | 1.27 | 0.448
36 | GGAACGAGGCCAAGTTGATAGCAGAGTTTGATGG | 0.533 | 0.334 | 1.03 | 1.18 | -0.0996 | 0.407 | -0.535 | 0.778
37 | CACACTAGGTCAAGGTCAAAGTCGGTTTGTGCCA | 4.95 | 6.21 | 6.6 | 3.28 | 5.76 | 4.44 | 4.03 | 4.95
38 | ATCTTTAGGTAAGACTCAGTTCAGTGAAGAACGC | 0.715 | 0.526 | 0.533 | 0.843 | 0.131 | 1.28 | 0.881 | 1.44
39 | GCTGCTCGGTCAGGTTGGTCAGCTAACGGGTACG | 1.53 | 0.691 | 2.11 | -0.37 | -0.405 | -0.155 | -0.287 | -0.476
40 | TCATATAGGTAAAGGTGAAAGTAGAACGATATGA | 1.35 | 1.71 | 1.43 | 0.637 | 2.2 | 1.36 | -0.513 | -0.148
41 | ATATGAAGGTTAAGGGTCATTCAGGTTGGTTCGC | 4.38 | 5.3 | 3.81 | 2.14 | 7.12 | 3.95 | 1.5 | 4.67
42 | AGTCAAAGTTCACTGGGTAACGTAAGATTCAGCT | 3.82 | 5.43 | 5.94 | 4.4 | 4.47 | 1.92 | -0.189 | 4.09
43 | CGTCCAAGGTCAGCAGGTCGGTGAAAGCGACGTG | 4.14 | 5.49 | 6.04 | 2.37 | 4.37 | 3.57 | 1.92 | 1.3
44 | TCTTGTAGCTCAACAGGAGGTTAAGAAAGATCGA | -0.0225 | 0.173 | 0.0214 | -0.206 | 0.559 | 0.491 | -1.06 | -0.327
45 | ACAGACAGGTGATGAAGGTAAATCAGGCTATCAT | 0.0548 | 0.28 | 0.373 | -0.384 | 0.316 | 0.885 | -0.061 | -0.34
46 | ATCGAAAGGTCGACGTGGTGAGTATACACCGTTT | 2.74 | 4.04 | 4.24 | 1.23 | 4.03 | 1.89 | -0.255 | 0.481
47 | AAGACAGGGTCATCGTAGGCCAGAGTACGCACAG | 3.6 | 5.67 | 5.54 | 3.14 | 6.69 | 4.37 | 1.12 | 3.34
48 | CCTAGTAGTTGACCATAAGGGCAACCGAAGCTCG | 2.08 | 1.13 | 0.854 | -0.02 | 0.613 | 1.81 | 1.16 | 0.728
49 | CGTCCAAGGTCAAGGTCAGTGAGAGAGACTCGAA | 5.4 | 6.7 | 7.4 | 3.75 | 6.25 | 4.31 | 3.35 | 3.5
50 | CCTTCTGGGCCAAGGTCATTGATCAGTCAAAGCA | 3.27 | 3.66 | 3.02 | 1.31 | 3.24 | 3.49 | 2.34 | 2.71
51 | CAAATTAGGTCACCGGAAGGTCAAAGTCCGCATG | 5.53 | 8.32 | 7.57 | 2.34 | 6.18 | 4.78 | 3.89 | 3.8
52 | GCTATTATTTGAAAGGGCAACCGAATGATTCTCG | 2.11 | 1.12 | 1.27 | 0.947 | 1.03 | 0.568 | 0.3 | 0.995
